In PubChem BioAssay AID1209 (Sanford-Burnham Center for Chemical Genomics, 2008):
The campaign covered roughly 190,000 compounds. About 810 (0.43%) were called active. Many of the other results were omitted from the sample, so actives are more common in it than they were. Unmarked numbers belong to inactive results. Rule as the data show it: active = inhibition above about 50%; inactive = the rest.

Each compound was assayed against Mannose-6-phosphate isomerase (Homo sapiens) (UniProt P34949) (assay: MPI enzyme activity inhibition – biochemical, fluorescence intensity, coupled assay, primary screen (AID 1209;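 also: plate controls were DMSO vehicle for no effect and wells lacking substrate for full effect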)). Conditions: purified PMI enzyme, at 20 µM, stronger effect = higher value.
Chain of Mannose-6-phosphate isomerase (Homo sapiens) (P34949 whole entry, looked up): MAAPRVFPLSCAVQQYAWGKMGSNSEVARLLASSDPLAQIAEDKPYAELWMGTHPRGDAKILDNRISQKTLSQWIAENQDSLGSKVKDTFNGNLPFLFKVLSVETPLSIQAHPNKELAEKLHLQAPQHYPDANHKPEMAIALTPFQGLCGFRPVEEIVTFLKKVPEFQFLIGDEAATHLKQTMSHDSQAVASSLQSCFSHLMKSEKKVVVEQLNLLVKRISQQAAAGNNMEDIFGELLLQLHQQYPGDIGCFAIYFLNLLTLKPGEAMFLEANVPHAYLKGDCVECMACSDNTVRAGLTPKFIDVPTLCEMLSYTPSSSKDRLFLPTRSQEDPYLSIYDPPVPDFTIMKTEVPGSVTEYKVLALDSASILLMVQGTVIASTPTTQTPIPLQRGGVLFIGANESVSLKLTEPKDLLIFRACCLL

Compound	inhibition
O=C(CSc1nc(-c2ccccc2)nc2ccccc12)Nc1cccc(C(=O)O)c1	20.6%
CCOC(=O)C(Nc1ccc2ccccc2c1)C(=O)OCC	60.3% (active)
Cc1ccccc1N=Cc1cccc(O)c1O	74.1% (active)
CCC1CCCCN1C(=O)COc1cccc2c1CCN(C)C2=O (centres undefined)	-3.6%
Cc1ccc(CCNc2ccccc2C)cn1	-6.3%
Nn1c(SCC(=O)Nc2ccc3c(c2)OCO3)nnc1C1CC1	5.7%
O=c1c2ccccc2sn1-c1nccs1	107% (active)
CCCCn1c(-c2sccc2C)n[nH]c1=S	8.1%
O=C(OCn1nnc2ccccc2c1=O)C1COc2ccccc2O1 (centres undefined)	12.1%
COc1ccc(C(NC(=O)/C=C\c2ccco2)c2ccc(OC)c(OC)c2)cc1 (centres undefined)	3.2%
Cn1cc2ccc(N)cc2n1	72.9% (active)
CC(=O)c1c(C)[nH]c(C(=O)O)c1C	13.6%
On1nnc2ccc3ccccc3c21	-9.6%
COc1ccc(S(=O)(=O)NCCSCc2ccco2)cc1	8.5%
NS(=O)(=O)c1ccc(NCc2c(F)cccc2Cl)cc1	-1.9%
CCN(CC)S(=O)(=O)c1ccc(/C=C/C(=O)OCC(=O)Nc2ccc(S(N)(=O)=O)cc2)cc1	70.7% (active)
COc1ccnc(Oc2ccc(Cl)cc2)c1C#N	-5.9%
O=[N+]([O-])c1ccc(Sc2n[nH]c(-c3ccco3)n2)nc1	8.5%
Cc1c(Br)c(C(=O)NCc2cc3cc(Cl)ccc3[nH]2)nn1C	5.7%
COc1ccc(Nc2nc3ccc(OC)cc3s2)cc1	-0.9%
CN(C)CCCNS(=O)(=O)c1ccc(Cl)s1	0%
CC1CCCC(C(=O)O)N1C(=O)CCSSCCC(=O)N1C(C)CCCC1C(=O)O (centres undefined)	-1.2%
COc1cc2c(C#N)c(N3CCN(c4ccccc4OC)CC3)nc(N)c2c(N)n1	47.2%
CN1CCN(C(=O)c2cnn3c(C(F)F)cc(C4CC4)nc23)CC1	9.1%
CC1(C)CC2(CC(c3ccccc3F)c3cc(Cl)c(O)cc3O2)NC(=S)N1 (centres undefined)	-8.2%

Compound	inhibition
CC1=CC(=O)c2ccccc2C1=O	-57.7%
CCCCCCCCc1nnc(NC(=O)c2ccco2)s1	2.7%
Cc1c(C(=O)N/N=C/c2ccccc2)[nH]c2ccc(Cl)cc12	2.8%
CCn1c(NCc2ccccn2)nc2c1c(=O)n(C)c(=O)n2C	-0.4%
CCOC(=O)c1cnc2c(-c3ccccc3)c(C)nn2c1N	9.6%
COc1ccc(C(=O)Nc2nnc(Cc3cccs3)s2)cc1OC	7.8%
CC(C)c1ccc(S(=O)(=O)/N=C2/C=C(Sc3ncn[nH]3)C(=O)c3ccccc32)cc1	95.1% (active)
CN(C(=S)Nc1cccnc1)c1ccc(O)cc1	59.2% (active)
CC(C)(C)N=C1C([N+](=O)[O-])=CC=C2C1=NC1(CCCCC1)N2O	76.2% (active)
COc1ccc(Br)cc1C1CC(=O)N2CN(Cc3ccccc3)CSC2=C1C#N (centres undefined)	34.2%
Clc1ccc(/C=N/Nc2ccccn2)cc1	-8.3%
CN1CCc2nc3sc(C(=O)NCc4ccccc4)c(N)c3cc2C1	-30.8%
CCN(CC)CCN(C(=O)c1ccc([N+](=O)[O-])cc1)c1nc2ccc(OC)cc2s1	1.1%
Cc1cc(OCC(O)CN)ccc1Cl (centres undefined)	-8.6%
c1ccc(N2CCN(c3c4c(nc5ncnn35)CCC4)CC2)cc1	68.8% (active)
COc1cc(C2C3=C(CC(C)(C)CC3=O)OC3=C2C(=O)CC(C)(C)C3)cc([N+](=O)[O-])c1O	0.1%
CCOc1ccc(N2C(=O)CC(N(CCc3ccc(OC)c(OC)c3)C(=S)Nc3ccccc3)C2=O)cc1 (centres undefined)	19.8%
N#CCSCC(=O)Nc1ccccc1	7.9%
O=C(O)c1ccccc1Cc1nc2cc(Cl)ccc2c(=O)[nH]1	-7.4%
COc1ccccc1N1C(=O)CC(Sc2nc(C)cc(C)n2)C1=O (centres undefined)	0.4%
CC(C)NC(=O)COc1nncc2ccccc12	15.9%
Cc1cc2cc(C)c3nnc(SCC(=O)N4CCCc5ccccc54)n3c2cc1C	12.3%
CCC(C)C1=CC(=Nc2c(C)n(C)n(-c3ccccc3)c2=O)C=C(C(C)CC)C1=O (centres undefined)	52.2% (active)
COc1cc(CNc2ccc(N3CCCC3)cc2)ccc1OCc1ccccc1	86.4% (active)
CC(NC(=O)c1ccc2c(c1)OCCO2)C(=O)O (centres undefined)	-5.6%

Compound	inhibition
CCN(C(=S)Nc1cccnc1)c1cccc2ccccc12	61.2% (active)
CC1(C)CC2(CC(c3ccccc3)Oc3cc(O)ccc32)NC(=O)N1 (centres undefined)	2.6%
O=C(Cc1ccc(F)cc1)OCC(=O)c1cc2ccccc2o1	9%
CN=c1scc(-c2ccccc2F)n1/N=C(\C)c1cccnc1	-9.3%
O=C(Nc1ccc(N=Nc2ccccc2)cc1)c1ccccc1Cl	2.6%
OC1(c2ccc3ccccc3c2)CCN(Cc2ccccc2)C1 (centres undefined)	-11.8%
O=C(Nc1ccc2c(c1)OC1(CCCC1)O2)C1CC1	0.2%
Cc1ccc(C2NC(=O)NC3=C2CCc2ccccc23)cc1 (centres undefined)	10.5%
COc1cc2cc(CN(CCc3cccc(C)c3)C(=S)NCCCN3CCOCC3)c(=O)[nH]c2cc1OC	10.1%
CC(=O)Nc1ccc(S(=O)(=O)Nc2ccc(F)c([N+](=O)[O-])c2)cc1	-2.3%
Cc1nc(N2CCCCC2)c(C#N)c(C)c1[N+](=O)[O-]	1.3%
Cc1csc(NC(=O)CSc2nc3ccccc3c(=O)[nH]2)n1	0.4%
COc1ccccc1NC(=O)c1ccc(NC(=O)COC(=O)C2CCCCC2)cc1	10.6%
CC(OC(=O)/C=C/c1cccs1)C(=O)Nc1ccc(S(N)(=O)=O)cc1 (centres undefined)	-5.9%
CCOC(=O)NC(=O)COC(=O)CNC(=O)c1cccc(OC)c1	-0.3%
COc1ccc2c(c1)CC/C(=C\Nc1ccc3c(c1)OCO3)C2=O	89.9% (active)
O=C(CSc1ncnc2c1oc1ccccc12)OCc1ccccc1	22.9%
CCN=c1scc(-c2cccs2)n1/N=C/c1cc(OC)ccc1O	-5%
Cc1nc2sc(C(c3cccc(F)c3)N3CC(C)OC(C)C3)c(O)n2n1 (centres undefined)	-12.7%
CNCCCNC(=O)c1ccc(/C=N/O)nc1	-9.8%
O=C(Nc1ccc(S(=O)(=O)N2CCOCC2)cc1)c1ccc2c(c1)S(=O)(=O)c1ccccc1C2=O	-4.6%
COc1cc(/C=N/NC(=O)C(Cc2c[nH]c3ccccc23)NC(=O)OCC(C)C)cc([N+](=O)[O-])c1OCc1ccccc1 (centres undefined)	13.6%
c1ccc(CCc2nn3c(Cc4ccccc4)nnc3s2)cc1	38.2%
CCOC(=O)N1CCN(CC(=O)Nc2cc(OCC)ccc2OCC)CC1	7%
Cc1nc(NC(=O)c2ccccc2)sc1-c1csc(Nc2ccc(F)cc2)n1	45%

Compound	inhibition
COc1ccc(C2CC(=O)N3CN(c4ccccc4F)CSC3=C2C#N)cc1OC (centres undefined)	34.9%
CN=C(c1ccco1)n1c(=S)nc(-c2ccco2)n(C)c1=S	51.4% (active)
CCN(CC)c1ccc2ccc(=O)oc2c1	2.1%
CCOC(=O)c1c(NC(=O)Nc2cccc(Cl)c2)sc(C)c1C	-4.2%
CC1CC(C)(C)NC(=S)N1CCCC(=O)N1CCN(c2ccccc2F)CC1 (centres undefined)	-3.8%
Cc1cc(C)c(NC(=O)COC(=O)c2cccc3c2C(=O)c2ccccc2C3=O)c(C)c1	5.1%
CC1(C)c2ssc(=S)c2-c2ccccc2N1C(=O)CSC1=NCCS1	14.3%
COc1ccc(N(C)C(=O)Nc2ccc3c(c2)nnn3C)cc1	15.5%
COc1ccccc1/C=N/NC1=NCCCCC1	2.7%
COCCCn1c(=NC(=O)c2ccc3c(c2)OCO3)c(C#N)cc2c(=O)n3cccc(C)c3nc21	1.8%
FC(F)Oc1ccc(NC(=S)NN2CCOCC2)cc1	-3.1%
COc1cc(/C=C2\SC(c3ccc(C)cc3)=NC2=O)cc(OC)c1O	26.7%
Cc1ccc(OCc2n[nH]c(=S)n2N)cc1C	1.5%
O=[N+]([O-])c1cccnc1NCc1cccs1	-2.4%
CC1CCc2c(sc(NC(=O)COC(=O)c3ccc(O)cc3)c2C#N)C1 (centres undefined)	2.3%
O=C1CCc2cc(S(=O)(=O)N3CCN(c4ccccc4F)CC3)ccc2N1	6%
CCOC(=O)C1C(=O)NC(SCC(=O)Nc2nccs2)=C(C#N)C1c1ccccc1OCC (centres undefined)	54.2% (active)
Cc1ccc2c(C(=O)CN3CCN(c4ccccc4)CC3)c(C)[nH]c2c1	-4.7%
COc1ccc(NS(=O)(=O)c2ccc(N3CCOCC3)c(NC(=O)C(C)C)c2)cc1	-20%
C/C(=N\NC(=O)COc1ccc(C#N)cc1)c1ccccc1OC(F)F	1%
CCCc1cc(C(=O)Cc2ccc(C(=O)OCC)o2)c(O)cc1O	-21.9%
COc1cccc(N(C(=O)Cn2nnc3ccccc32)C(C(=O)NCc2ccco2)c2cccnc2)c1 (centres undefined)	1.5%
O=C(CCC1CCCCC1)NCCN1C2=NC[C@H](Cc3ccc(O)cc3)N2C[C@H]1Cc1ccc(O)cc1	5%
O=[N+]([O-])c1cc2oc3c(c2c(C=NCc2ccncc2)c1O)CCCC3	27.8%
